Data reported in PubChem BioAssay.
The source made the active and inactive calls. The rule behind the calls is not given here.

Biological target: Pantothenate synthetase (Mycobacterium tuberculosis (strain ATCC 25618 / H37Rv)) (UniProt P9WIL5)
Test: Recombinant Mtb pantothenate synthetase (PanC) inhibitors, coupled enzyme, confirmatory (AID 375);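 note: 0% = full reaction with vehicle and 100% = no enzyme background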
Conditions: coupled enzyme assay; at 10 µM, hits give high values

Pantothenate synthetase (Mycobacterium tuberculosis (strain ATCC 25618 / H37Rv)), sequence (P9WIL5 whole entry, looked up): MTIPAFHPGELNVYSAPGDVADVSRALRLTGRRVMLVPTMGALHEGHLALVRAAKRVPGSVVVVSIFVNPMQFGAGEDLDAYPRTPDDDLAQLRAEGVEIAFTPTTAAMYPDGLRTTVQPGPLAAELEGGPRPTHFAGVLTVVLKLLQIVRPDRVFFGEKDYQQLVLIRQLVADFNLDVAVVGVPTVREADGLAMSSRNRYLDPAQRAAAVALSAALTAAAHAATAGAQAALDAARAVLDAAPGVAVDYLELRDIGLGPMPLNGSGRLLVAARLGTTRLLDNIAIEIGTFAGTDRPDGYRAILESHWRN

Row | Compound | inhibition
1 | Cc1cc(=O)n2[nH]c(-c3ccc(Cl)cc3)cc2n1 | 0% (inactive)
2 | Cc1[nH]c(=O)[nH]c(=O)c1S(=O)(=O)N(C)Cc1ccccc1 | 0% (inactive)
3 | O=C(CCNS(=O)(=O)c1cccc2nsnc12)NCc1cccs1 | 1% (inactive)
4 | C=CCSc1nnc(NC(=O)c2ccc(S(=O)(=O)NCC3CCCO3)cc2)s1 (stereo not given) | 1% (inactive)
5 | Cc1nc2c(-c3ccc(F)cc3)c(C)nn2c(C)c1CCC(=O)NC(C)CCc1ccco1 (stereo not given) | 0% (inactive)
6 | O=C(Nc1ccccc1N1CCOCC1)c1ccc2ccccc2n1 | 0% (inactive)
7 | CCOC(=O)Nc1ccc2c(CN3C(=O)NC4(CCCC4)C3=O)cc(=O)oc2c1 | 2% (inactive)
8 | COc1ccc(-c2nnnn2C)cc1S(=O)(=O)NCc1ccccc1 | 1% (inactive)
9 | O=C(COc1ccccc1)NCCSCc1ccco1 | 0% (inactive)
10 | CC(C)[N+]1(C)[C@@H]2CC[C@H]1CC(OC(=O)C(CO)c1ccccc1)C2 (stereo not given in full) | 0% (inactive)
11 | Cc1cc(C)c(C(=O)Nc2ccc(S(=O)(=O)Nc3onc(C)c3C)cc2)c(C)c1 | 8% (inactive)
12 | CC(CN(C)Cc1ccccc1)OC(=O)c1ccc2c(c1)OCCO2 (stereo not given) | 0% (inactive)
13 | COC(=O)c1sc(S(=O)(=O)NCc2cccs2)c(C(=O)OC)c1C | 0% (inactive)
14 | OCCn1c(-c2ccc3c(c2)OCO3)csc1=Nc1ccccc1 | 1% (inactive)
15 | CN(Cc1nc(-c2ccncc2)no1)S(=O)(=O)c1ccc(Br)cc1 | 2% (inactive)
16 | CCc1ccc(NS(=O)(=O)c2cccs2)cc1 | 0% (inactive)
17 | CCCOc1ccc(C2c3c(oc4ccccc4c3=O)C(=O)N2CCCN2CCOCC2)cc1 (stereo not given) | 4% (inactive)
18 | O=C(CSc1nc(O)cc(=O)n1-c1ccccc1)N1CCCCC1 | 0% (inactive)
19 | Cc1cccc(Nc2ncc3c(n2)CC(c2ccco2)CC3=O)c1 (stereo not given) | 1% (inactive)
20 | Cc1ccc(-c2nc3cnccn3c2Nc2ccc3c(c2)OCO3)o1 | 2% (inactive)

Row | Compound | inhibition
21 | COc1ccc(Cn2c(-c3ccco3)nc3oc4ccccc4c(=O)c3c2=O)cc1 | 0% (inactive)
22 | COC(=O)c1c(NC(=O)CSc2nnnn2C)sc(C)c1C | 0% (inactive)
23 | COc1cc2c(cc1NCc1ccccn1)oc1ccccc12 | 0% (inactive)
24 | N#Cc1ccc(CSc2nnc(-c3ccccn3)n2-c2ccccc2)cc1 | 0% (inactive)
25 | CCCCn1c(NC(=O)CC)c(C#N)c2nc3ccccc3nc21 | 4% (inactive)
26 | CC(C)(C)c1nnc(NC(=O)C2CCN(c3ncccn3)CC2)s1 | 1% (inactive)
27 | COc1ccc(N2CCN(C(=O)C(C)(C)Oc3ccc(Cl)cc3)CC2)cc1 | 0% (inactive)
28 | COc1ccc(-c2coc3c(CN4CCCCC4)c(O)c(CN4CCCCC4)c(O)c3c2=O)cc1 | 0% (inactive)
29 | CCc1nnc(NC(=O)CSc2nnc(-c3ccc(OC)cc3)n2C)s1 | 0% (inactive)
30 | O=C(Cc1cccs1)N(c1ccccc1)C1C=CS(=O)(=O)C1 (stereo not given) | 3% (inactive)
31 | CCOc1ccccc1N1CC(O)=C(c2nc3ccccc3s2)C1=N | 9% (inactive)
32 | O=C(CN(c1ccc(F)cc1)S(=O)(=O)c1ccc2c(c1)OCCO2)Nc1cccnc1 | 0% (inactive)
33 | O=S(=O)(Cc1ccccc1)N1CCN(Cc2ccccc2)CC1 | 5% (inactive)
34 | COc1ccc(C2CC(=O)C3=C(C2)Nc2ccccc2N(C(=O)C2CC2)C3c2cccnc2)cc1OC (stereo not given) | 8% (inactive)
35 | COc1ccccc1OCCSc1nc2ccccc2c(=O)[nH]1 | 0% (inactive)
36 | CCOC(=O)c1c(C)oc2ccc(O)c(CN3CCCCC3)c12 | 12% (inactive)
37 | O=C(NCC1CCCO1)c1ccc(C(=O)NCC2CCCO2)cc1 (stereo not given) | 0% (inactive)
38 | CCC(=O)c1ccc(OCCN2CCOCC2)cc1 | 4% (inactive)
39 | Cn1c(Cc2cccs2)nnc1SCC(=O)N1CCc2ccccc21 | 0% (inactive)
40 | CC(=O)c1sc(NC(=O)C2COc3ccccc3O2)nc1C (stereo not given) | 3% (inactive)
